Screens (PubChem BioAssay)
TDP1 cell CPT – qHTS for Inhibitors of human tyrosyl-DNA phosphodiesterase 1 (TDP1): qHTS in cells in presence of CPT; 420,000 tested, 12% active; chicken DT40 Tdp1-/-;hTDP1 cells + 20 nM CPT, ATP luminescence, 48 h; Potency, µM (titrated, usually from 46.2 µM), for the others: at the highest dose activity change, negative = growth inhibition, usual class: inhibitors; also: potency is read from the fitted curve at half-maximal effect; % is scaled to controls: 0 for no effect and ±100 for the full control effect; nearly all actives have a fitted effect of over 55% in size
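Cell growth measured by CellTiter-Glo luminescence after a minimum 48 h, 37 C compound exposure with 20 nM CPT in Tdp1-knockout DT40 cells stably expressing hTDP1, seeded 400/well; qHTS titration format.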
TDP1 block – qHTS Assay for Inhibitors of Tyrosyl-DNA Phosphodiesterase (TDP1); Potency, µM (highest dose often 130 µM), for the others: at the highest dose activity change, negative = inhibition, usual class: inhibitors; recombinant TDP1, AlphaScreen DNA substrate cleavage; Tyrosyl-DNA phosphodiesterase 1 (Homo sapiens), Q9NUW8; 350,000 tested, 0.28% active; also: potency is read from the fitted curve at half-maximal effect; % is scaled to controls: 0 for no effect and ±100 for the full control effect; nearly all actives have a fitted effect of over 40% in size
Target sequence (Q9NUW8 whole entry, looked up): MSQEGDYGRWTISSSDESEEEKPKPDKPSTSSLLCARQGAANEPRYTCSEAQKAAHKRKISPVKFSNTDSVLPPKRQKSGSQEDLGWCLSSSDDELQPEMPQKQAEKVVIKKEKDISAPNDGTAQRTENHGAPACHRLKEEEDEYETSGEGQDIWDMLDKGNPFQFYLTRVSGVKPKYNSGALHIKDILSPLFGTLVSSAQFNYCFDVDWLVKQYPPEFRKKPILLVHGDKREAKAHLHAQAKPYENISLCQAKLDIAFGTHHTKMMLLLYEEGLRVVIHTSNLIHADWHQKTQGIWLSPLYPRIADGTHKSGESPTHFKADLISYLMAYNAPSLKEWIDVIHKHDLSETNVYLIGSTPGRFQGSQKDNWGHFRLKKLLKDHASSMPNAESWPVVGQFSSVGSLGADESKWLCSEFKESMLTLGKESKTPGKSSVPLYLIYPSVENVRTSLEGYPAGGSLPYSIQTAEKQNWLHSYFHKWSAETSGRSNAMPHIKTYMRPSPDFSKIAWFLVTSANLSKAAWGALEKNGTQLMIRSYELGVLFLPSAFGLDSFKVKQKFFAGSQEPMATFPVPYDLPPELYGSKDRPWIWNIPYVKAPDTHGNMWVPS
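Tdp1 1 nM final; 15 min RT w/ cpd; substrate 15 nM, 5 min; beads 10 ug/ml, 10 min; AlphaScreen read. Neg ctrl: no enzyme.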
TDP1 cell noCPT – qHTS for Inhibitors of human tyrosyl-DNA phosphodiesterase 1 (TDP1): qHTS in cells in absence of CPT; DT40 Tdp1-/- hTDP1 cells, no CPT, ATP luminescence, 48 h; Potency, µM (series often up to 46.2 µM), for inactives: top-dose activity change, negative = growth inhibition, most hits filed as inhibitors; 420,000 tested, 15% active; AID 686978, 2013; also: potency is read from the fitted curve at half-maximal effect; % is scaled to controls: 0 for no effect and ±100 for the full control effect; nearly all actives have a fitted effect of over 55% in size
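Compound effects on proliferation are scored in DT40 Tdp1-/-;hTDP1 cells in the absence of CPT. ATP levels (CellTiter-Glo luminescence) are recorded after a ≥48 hr, 37 °C incubation.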
uPA surface inh – qHTS for Inhibitors of Cell Surface uPA Generation | cell surface uPA generation assay, qHTS | Potency, µM (series often up to 38.3 µM), without a hit: top-dose activity change, negative = inhibition, most hits filed as inhibitors | 330,000 tested, 0.31% active; active = well fitted inhibition curve with a large enough effect; inconclusive = small, poorly fitted or top-dose-only effect; inactive = no such curve, though single readings can be large or run the other way; tested in mouse RAW 264.7 cells; also: potency is read from the fitted curve at half-maximal effect; % is scaled to controls: 0 for no effect and ±100 for the full control effect; nearly all actives have a fitted effect of over 55% in size
miR-21 act – qHTS Assay for Modulators of miRNAs and/orActivators of miR-21; HeLa miR-21 FLuc reporter, luciferase, 48 h; Potency, µM (doses to about 38.3 µM), without a hit: top-dose activity change, positive = activation, most hits filed as activators; 340,000 tested, under 10 active; AID 2288, 2010;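 also: % of control where 0% means no effect; miR-21 action dims this reporter so a rising signal means less miR-21 action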
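HeLa cells endogenously expressing miR-21, stably carrying CMV-driven firefly luciferase with a downstream miR-21 binding site, 2000 cells/well. Titrations up to approximately 40 uM, 48 hours; luciferase luminescence read.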
Starred values were filed as active, the others as inactive; ? = inconclusive; · = no result shown; ! = not active in a repeat; [ ] = dose if it differs, or a comment. Rows were chosen to be rich in hits. Some 16% of all compounds tested hit in one or more screens of this group. Unless noted, calls follow the shape of the dose curve; as a rule, active = well fitted curve in the direction sought with a large enough effect; inconclusive = small, poorly fitted or top-dose-only effect, or another doubt; inactive = no such curve, though single readings can be large; an effect the other way counts as inactive or inconclusive.

SMILES	TDP1 cell CPT	TDP1 block	TDP1 cell noCPT	uPA surface inh	miR-21 act
CC1([N+](=O)[O-])COP(=O)(NC2CC2)OC1 (stereo unspecified)	4.1%	·	-11.9%	4.1%	·
COc1ccc(C(=O)C2CCCN(CCc3ccccc3)C2)cc1OC (stereo unspecified)	?	·	18.4µM*	·	·
COc1ccc(N2CCN(c3ncnc4c3nc3n4CCCCC3)CC2)cc1	?	-1.2%	?	·	3.3%
COc1cccc(Oc2c(C)oc3cc(OC(=O)N(C)C)ccc3c2=O)c1	?	-12.0%	-15.1%	·	-7.8%
COc1ccc(NS(=O)(=O)c2ccc3c(c2)oc(=O)n3C)cc1Cl	13µM*!	-2.3%	16.4µM*	-9.8%	10.1%
Cc1c(C(=O)N2CCC3(CC2)OCCO3)sc2ncnc(N3CCN(c4ccccn4)CC3)c12	20.6µM*	-1.1%	16.4µM*	13.2%	-4.9%
NC(=NCc1ccc(Cl)cc1)SCCCc1cnc[nH]1	21.1µM*	19.5%	?	·	·
O=C1C(=O)c2cccc3cccc1c23	0.581µM*	-7.6%	0.651µM*	8.1%	0.8%
CCCCOP(=O)(c1ccc(N(C)C)cc1)C(O)c1c(Cl)cccc1Cl (stereo unspecified)	?	·	?	14.7%	3.4%
CC(=O)Nc1ccc(S(=O)(=O)N2Cc3ccccc3-n3nncc3C2)cc1	14.6µM*	·	14.6µM*	·	·
O=C(CN1CCCC1=O)Nc1ccccc1	-5.9%	2.3%	11.0%	-1.2%	-2.3%
CCN(CC)c1ccc(C=C2C(=O)NC(=S)NC2=O)cc1	?	·	14.6µM*	-4.1%	-0.2%
ClC(Cl)c1ccccc1	·	12.7%	·	·	·
CCCCCCCCCC(=O)O[C@H]1CC[C@H]2[C@@H]3CCC4=CC(=O)CC[C@]4(C)[C@H]3CC[C@]12C	4.1%	-10.6%	-0.5%	·	·
O=C(Nc1ccc2c(c1)OCO2)c1cccn(Cc2cccc(F)c2)c1=O	-13.3%	-5.2%	-17.6%	·	-0.9%
C=CCN1C(=O)/C(=C/c2ccc(Br)s2)C(=O)NC1=S	?	·	20.6µM*	-3.9%	?
CSc1cccc(NC(=O)C2CCN(C(=O)c3cnn(-c4ccccc4)c3-n3cccc3)CC2)c1	16.4µM*	5.1%	18.4µM*	·	?
NC1CCCCC1N (stereo unspecified)	·	2.3%	·	·	·
Cc1ccc(NC(=O)CSc2nc(-c3ccco3)cc(C(F)(F)F)n2)c(C)c1	1.46µM*	-1.1%	1.84µM*	·	15.9%
CN1C(=O)C(=Cc2sc(=O)n(-c3ccccc3)c2N(C)C)C(=O)N(C)C1=O	16.4µM*	-1.4%	?	-10.7%	12.4%
O=C1C=CCC(/C=C/c2ccccc2)O1 (stereo unspecified)	2.31µM*	6.6%	3.66µM*	1µM*	23.6%
CC(C)[C@@]1(NC(=O)[C@@H]2C[C@H]3c4cccc5[nH]cc(c45)C[C@@H]3N(C)C2)O[C@@]2(O)[C@H]3CCCN3C(=O)[C@H](Cc3ccccc3)N2C1=O	?	14.3%	?	·	·
CS(=O)(=O)c1ccc(C2=C(CNC(=O)c3ccc([N+](=O)[O-])cc3)[C@H]3CC[C@@H](C2)N3Cc2ccccc2)cc1	-17.8%	·	-25.6%	·	·
CN(C)c1ccc(C=C2C(=O)NC(=S)NC2=O)cc1	8.2µM*	·	16.4µM*	-0.3%	·
CCN(CC)Cc1nccn1-c1ccc([N+](=O)[O-])cc1C(=O)c1ccccc1Cl	-83.5%	·	5.96µM*	·	·
SMILES	TDP1 cell CPT	TDP1 block	TDP1 cell noCPT	uPA surface inh	miR-21 act
CC(C)CN(CC(C)C)c1ccc(C=C2C(=O)NC(=S)NC2=O)cc1[N+](=O)[O-]	?	-2.0%	20.6µM*	-5.4%	-16.6%
O=C1CC(N2CC=C(c3ccccc3)CC2)C(=O)N1c1ccc(F)cc1 (stereo unspecified)	14.6µM*	7.6%	18.4µM*	-6.4%	-2.8%
Cc1ccc(Cn2nc(C)c(NC(=O)c3cc(-c4ccc(F)cc4)on3)c2C)cc1	10.3µM*	7.3%	7.31µM*	·	5.9%
NNC(N)=O	-1.4%	2.4%	2.1%	2.3%	·
CC(=O)O[C@@H]1CN2CCC1CC2	-4.2%	-3.6%[56.1 µM]	-6.2%	·	·
CC(N)[C@H](O)c1ccccc1 (stereo partly specified)	2.6%	13.6%[56.1 µM]	-0.1%	·	·
COc1ccccc1CN1CCCC(C(=O)c2ccccc2OC)C1 (stereo unspecified)	8.2µM*	1.9%	?	-1.6%	5.8%
CCOC(=O)C1(CCOc2ccccc2)CCN(Cc2cnc(SC)nc2)CC1	?	0.0%	18.4µM*	-2.1%	0.4%
N#Cc1ccccc1Cn1cc(C(=O)c2ccccc2F)c2ccccc21	?	8.1%	?	-24.3%	-11.4%
COC(=O)N1C(=O)[C@@](Cc2ccccc2)(c2ccccc2)N1C(=O)OC	?	·	18.4µM*	?	2.7%
COc1cc(CC(C)N)c(OC)cc1I (stereo unspecified)	-24.2%	10.7%[56.1 µM]	?	-1.2%	·
N#CC(O)c1ccccc1 (stereo unspecified)	·	13.2%	·	·	·
CN1C(=O)/C(=C/c2ccc(Cl)s2)C(=O)NC1=S	7.31µM*	-6.1%	9.2µM*	0.0%	-6.6%
CC(=O)OC1CCC2(C)C(=CC(=O)C3C2CCC2(C)C(OC(C)=O)CCC32)C1 (stereo unspecified)	?	·	?	11.2%	·
CCOc1ccc(CN2CCCC(C(=O)c3ccccc3OC)C2)cc1 (stereo unspecified)	?	3.6%	?	-1.4%	7.9%
CCC(C)Sc1cc(-c2nc3ccccn3c2NC2CCCCC2)ccc1OC (stereo unspecified)	11.6µM*	-0.1%	14.6µM*	?	·
O=[N+]([O-])C(Br)Br	·	7.6%	·	·	·
CCN(CC)C(=O)c1ccc(NC(=O)CCn2nc(-c3ccc(Cl)cc3)c3ccccc3c2=O)cc1	?	5.3%	18.4µM*	·	?
CC(=O)NS(=O)(=O)c1ccc(NC(=O)c2cccn(Cc3ccc(Cl)cc3)c2=O)cc1	-14.7%	4.4%	-3.0%	·	-9.9%
O=C(O)C1Cc2ccccc2N2CCCC12 (stereo unspecified)	-27.5%	·	-7.4%	0.8%	0.2%
CCCC1=Nc2cc(C(=O)NCCc3ccc(OCC)cc3)ccc2Sc2ccccc21	?	0.0%[12.3 µM]	20.6µM*	·	29.2%
O=C(NCc1ccc(Cl)cc1)C1CCCN(C(=O)c2cnn(-c3ccc(F)cc3)c2-n2cccc2)C1 (stereo unspecified)	8.2µM*	5.6%	5.8µM*	·	16.0%
CCCCCn1c(=O)c(C(=O)NC(C)c2ccccc2)c(O)c2ccccc21 (stereo unspecified)	?	·	20.6µM*	5.1%	-0.9%
CCCOC(=O)c1c(C)oc2c1cc(NS(=O)(=O)c1ccc(OCC)cc1)c1ccccc12	1.46µM*	·	1.03µM*	·	29.8%
CCCN(C/C=C\I)[C@@H]1CCc2ccc(O)cc2C1	?	14.1%[56.1 µM]	?	·	·
